PubChem BioAssay (NCI)
About 83,000 compounds went through this panel and 20% of them were active in at least one assay; those are over-represented in the sample as a whole.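 The test compound was applied at a single concentration to cells in 96-well plates for 48 hours, and percent growth was recorded.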 Values without a mark were called inactive. Calls of active or inactive are those of the source. How the source made its calls: active means growth percent below 10; inactive means the rest.

What was measured:
Assay in all cases: NCI-60 one-dose screen, 48 h (100 = growth as untreated, 0 = no growth, -100 = all killed)
Conditions in all cases: 10 µM unless noted
MOLT-4 leukemia = test system: MOLT-4 leukemia
SR leukemia = test system: SR leukemia
RPMI-8226 leukemia = test system: RPMI-8226 leukemia
OVCAR-8 ovarian = test system: OVCAR-8 ovarian
OVCAR-5 ovarian = test system: OVCAR-5 ovarian
OVCAR-4 ovarian = test system: OVCAR-4 ovarian
SK-OV-3 ovarian = test system: SK-OV-3 ovarian
IGROV1 ovarian = test system: IGROV1 ovarian
OVCAR-3 ovarian = test system: OVCAR-3 ovarian
HS 578T breast = test system: HS 578T breast

SMILES | growth (MOLT-4 leukemia) | growth (SR leukemia) | growth (RPMI-8226 leukemia) | growth (OVCAR-8 ovarian) | growth (OVCAR-5 ovarian) | growth (OVCAR-4 ovarian) | growth (SK-OV-3 ovarian) | growth (IGROV1 ovarian) | growth (OVCAR-3 ovarian) | growth (HS 578T breast)
CCOC(=O)[C@@H](C)C[C@H](Cc1ccccc1)NC(=O)c1nc([C@@H](C[C@H](C(C)C)N(C)C(=O)[C@@H](NC(=O)[C@H]2CCCCN2C)C(C)C)OC(C)=O)sc1CCOCc1ccccc1 | -2.06% (active) | -36.9% (active) | -32% (active) | -19.3% (active) | 6.59% (active) | 14.9% | -3.36% (active) | -4.01% (active) | -53% (active) | -27.9% (active)
O=C(CC1(O)C(=O)Nc2ccc(Br)cc21)c1ccc(C(=O)NCC2CCC3(CC2)OOC2(CCCCC2)OO3)cc1 (stereo not given) | -29.4% (active) | -38.7% (active) | -27.4% (active) | 41.7% | 95.8% | 48.7% | 70.6% | 14.8% | 8.92% (active) | 62.9%
CC12CCC=CC1CCC1C2CCC2(C)C(c3ccc(=O)oc3)CCC12O (stereo not given) | -16.7% (active) | -4.41% (active) | -14.1% (active) | -51.4% (active) | -80.4% (active) | -52.8% (active) | -11% (active) | -12.3% (active) | -74.5% (active) | -14.8% (active)
Clc1ccc(N2COOC3(OOC2)C2CC4CC(C2)CC3C4)cc1 | 56.9% | 11.2% | 35.6% | 46.6% | 70.4% | 87.1% | 92.9% | -52.9% (active) | 4.41% (active) | 75.9%
COc1ccc(NC([Se])=NC23CC4CC(CC(C4)C2)C3)cc1 | 5.72% (active) | 5.11% (active) | -31.9% (active) | -0.307% (active) | -12.9% (active) | 6.53% (active) | -18.2% (active) | 3.84% (active) | -32.3% (active) | -5.52% (active)
COC(=O)[C@@H](C)C[C@H](Cc1ccccc1)NC(=O)c1csc([C@@H](C[C@H](C(C)C)N(C)C(=O)C2(NC(=O)[C@H]3CCCCN3C)CC2)OC(C)=O)n1 | 9.45% (active) | 11% | 12.8% | 23.3% | 20.3% | 44.5% | 19.1% | 27.1% | -16.4% (active) | 12%
O=C1C2C(C(=O)[N]1[Hg][c]1ccccc1)C1(Cl)C(Cl)=C(Cl)C2(Cl)C1(Cl)Cl (stereo not given) | -2.76% (active) | -23.6% (active) | -40.8% (active) | -47.4% (active) | 73% | 5.55% (active) | 62.1% | -39.3% (active) | -85.5% (active) | -14.1% (active)
CC1=C(O)[C@@](C)(CCCCC[C@H](C)CCCCc2ccc(O)cc2)OOC1=O | 86% | 50.1% | 85% | 93.4% | 103% | 100% | 106% | -11.1% (active) | 86.5% | 98.1%
C[C@@H]1C[C@@]2(C)[C@@H](CC[C@@H]3[C@@H]2CC[C@]2(C)C(=O)CC[C@@H]32)CC1=O | 66.2% | 108% | 137% | 62.6% | 93.6% | 103% | 120% | 76.7% | 112% | 81.2%
Cn1cc(-c2csc(-c3cn(CCN4CCOCC4)c4ccccc34)n2)c2cccnc21 | 29.9% | 63.6% | 29.6% | 29.5% | 95.6% | 64.2% | 105% | 61.8% | 70% | 78%
COC(=O)[C@@H](C)C[C@H](Cc1ccccc1)NC(=O)c1csc([C@@H](C[C@H](C(C)C)N(C)C(=O)C2(NC(=O)[C@H]3CCCCN3C)CCC2)OC(C)=O)n1 | 5.46% (active) | 5.54% (active) | 13.5% | 27.2% | 24% | 50% | 28.7% | 23.2% | -6.95% (active) | 13%
C[C@]12CCc3sc(-c4cccc(F)c4)nc3C1=CC[C@@H]1[C@@H]2CC[C@]2(C)C(=O)CC[C@@H]12 | 5.82% (active) | 5.11% (active) | -2.88% (active) | 28.5% | 87.2% | 65.1% | 17.9% | 0.597% (active) | 7.89% (active) | 27.4%
COc1ccc(S(=O)(=O)N(Cc2ccc3c(c2)C=CC(C)(C)O3)c2ccccc2)cc1OC | 74.4% | 75.9% | 46.2% | 79.9% | 103% | 70.6% | 90.7% | 75.6% | 74.3% | 91.1%
CC(=O)O[C@H](C[C@H](C(C)C)N(C)C(=O)[C@@H](NC(=O)[C@H]1CCCCN1C)C(C)C)c1nc(C(=O)N[C@@H](Cc2ccccc2)C[C@H](C)C(=O)O)c(C(C)C)s1 | 7.85% (active) | 7.04% (active) | 17.4% | 6.46% (active) | 39.1% | 46.9% | 27% | 20.6% | -28.1% (active) | 17%
Cc1cc(-c2nc3cc(F)ccc3[se]2)cc(F)c1N | 83.6% | 23.9% | 66.8% | 104% | 51.2% | 63.3% | 73.6% | 37.3% | 87.2% | 102%
CC1(C)CN1P(=O)(N1CC1(C)C)N1CC1(C)C (stereo not given) | 96.6% | 91.3% | 105% | 90.5% | 115% | 97.9% | 102% | 114% | 118% | 93.8%
O=[N+]([O-])c1cnc[nH]1 | 114% | 117% | 107% | 109% | 108% | 114% | 110% | 127% | 112% | 106%
COc1ccc(Nc2ccnc3cc(Cl)ccc23)cc1CN(CCCl)CCCl | -12.1% (active) | -0.721% (active) | -25.8% (active) | -39.3% (active) | -26.1% (active) | -15.3% (active) | 8.86% (active) | -36% (active) | -49.3% (active) | -27.6% (active)
O=C(CC1(O)C(=O)N(Cc2ccccc2)c2ccc(F)cc21)c1ccc(C(=O)NCC2CCC3(CC2)OOC2(CCCCC2)OO3)cc1 (stereo not given) | -48.9% (active) | -44.8% (active) | -29.7% (active) | -30.5% (active) | 4.61% (active) | -32.4% (active) | 41.1% | -38.1% (active) | -76.9% (active) | -9.82% (active)
Cc1cc(N(CCCl)CCCl)ccc1/C=N\NC(=O)c1ccncc1 | 58.8% | 47.9% | 90.6% | 61.9% | 54.5% | 89.1% | 95.4% | 87% | 90.8% | 109%
COc1cc(C=Nc2cccc(Br)c2)ccc1N(CCCl)CCCl | 64.2% | 44.1% | 86.2% | 81.6% | 85.6% | 93.6% | 71.3% | 96.3% | 80.8% | 150%
COC(=O)CC[C@H](Cc1ccccc1)NC(=O)c1csc([C@@H](C[C@H](C(C)C)N(C)C(=O)[C@@H](NC(=O)[C@H]2CCCCN2C)C(C)C)OC(C)=O)n1 | 9.45% (active) | 13.9% | 37.3% | 28.1% | 76.2% | 52.3% | 35.4% | 15.3% | -3.19% (active) | 38.2%
C/C(=C\c1ccn(-c2ccc(N)cc2C(F)(F)F)n1)[C@@H]1C[C@@H]2O[C@]2(C)CCC[C@H](C)[C@H](O)[C@@H](C)C(=O)C(C)(C)[C@@H](O)CC(=O)O1 | 9.23% (active) | 12.2% | 5.57% (active) | 17.4% | 24.1% | 69.7% | 0.896% (active) | 43.5% | 12.5% | -10.7% (active)
